Of roughly 7,900 targets only a part is listed; those with a hit were picked by preference. About 0.6% of all pairs of compound and target were hits.
Key:
Assay in all cases: log2 fold change, soluble protein after heating vs DMSO (PISA); higher = thermal stabilisation; K562 cells, 10 uM, 30 min; active = over 0.2 and 3.5 SD of the protein, either way, in both replicates (recomputed)
[1] = compound: CC[C@@H]1C(=O)N(C)c2cnc(Nc3ccc(C(=O)NC4CCN(C)CC4)cc3OC)nc2N1C1CCCC1
Outline: (§1)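 K562 cells at 2×10^6 cells/mL were exposed to 10 μM compound for 30 min, then aliquots were heated for 3 min across 48°C-58°C, pooled, and extracted in PBS containing 0.5% NP-40 at 4°C. The supernatant after 21,000xg for 90 min was taken as soluble protein and measured by TMTpro 16plex LC-MS/MS with channel sums equalised. Thermal stability is reported relative to control samples, with values from duplicates. Fold changes are given on a log2 scale.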

volasertib = compound: CC[C@@H]1C(=O)N(C)c2cnc(Nc3ccc(C(=O)N[C@H]4CC[C@H](N5CCN(CC6CC6)CC5)CC4)cc3OC)nc2N1C(C)C [volasertib]
Outline: as §1

[2] = compound: CC[C@H](C)N1C=C(C2=C(C=C(C=C21)C3=CN=C(C=C3)N4CCNCC4)C(=O)NCC5=C(C=C(NC5=O)C)C)C
Outline: as §1

epoxomicin = compound: CC[C@H](C)[C@@H](C(=O)N[C@@H]([C@@H](C)O)C(=O)N[C@@H](CC(C)C)C(=O)[C@]1(CO1)C)NC(=O)[C@H]([C@@H](C)CC)N(C)C(=O)C [epoxomicin]
Outline: as §1

[3] = compound: CCn1c(C(=O)N(C2CC2)C2CC2)cc2c3c(ncn3C)c(Nc3cc(C)n(C)n3)nc21
Outline: as §1

[4] = compound: CCn1cc(-c2ccnc3[nH]c(-c4cccc(CN(C)C)c4)cc23)c(-c2ccc(NC(=O)N(C)C)cc2)n1
Outline: as §1

[5] = compound: CN(C)CC(=O)Nc1ccc2[nH]c(=O)c3ccccc3c2c1
Outline: as §1

rosiglitazone = compound: CN(CCOC1=CC=C(C=C1)C[C@H]2C(=O)NC(=O)S2)C3=CC=CC=N3 (racemic) [rosiglitazone]
Outline: as §1

[6] = compound: CN1C2=C(C3=C1C(=O)N(N=C3)CC4=CC(=CC=C4)N)SC(=C2)S(=O)C
Outline: as §1

[7] = compound: CN1CCC(CNc2ccc3ncc(-c4cccc(OC(F)(F)F)c4)n3n2)CC1
Outline: as §1

saracatinib = compound: CN1CCN(CCOc2cc(OC3CCOCC3)c3c(Nc4c(Cl)ccc5c4OCO5)ncnc3c2)CC1 [saracatinib]
Outline: as §1

sotrastaurin = compound: CN1CCN(c2nc(C3=C(c4c[nH]c5ccccc45)C(=O)NC3=O)c3ccccc3n2)CC1 [sotrastaurin]
Outline: as §1

alvocidib = compound: CN1CC[C@H](c2c(O)cc(O)c3c(=O)cc(-c4ccccc4Cl)oc23)[C@H](O)C1 [alvocidib]
Outline: as §1

Tubastatin A = compound: CN1CCc2c(c3ccccc3n2Cc2ccc(C(=O)NO)cc2)C1 [Tubastatin A]
Outline: as §1

[8] = compound: CNC(=O)C1=CC=CC=C1NC2=NC(=NC=C2Cl)NC3=C(C=C(C=C3)N4CCOCC4)OC
Outline: as §1

defactinib = compound: CNC(=O)c1ccc(Nc2ncc(C(F)(F)F)c(NCc3nccnc3N(C)S(C)(=O)=O)n2)cc1 [defactinib]
Outline: as §1

rucaparib = compound: CNCc1ccc(-c2[nH]c3cc(F)cc4c3c2CCNC4=O)cc1 [rucaparib]
Outline: as §1

[9] = compound: CNc1nc(-c2ccc3c(N)n[nH]c3c2)cc(N2C[C@@H](C(=O)NC3CCCCC3)CC[C@H]2C)n1
Outline: as §1

encorafenib = compound: COC(=O)N[C@@H](C)CNc1nccc(-c2cn(C(C)C)nc2-c2cc(Cl)cc(NS(C)(=O)=O)c2F)n1 [encorafenib]
Outline: as §1

[10] = compound: COC(=O)[C@H](CCSC)NC(=O)C1=C(C=C(C=C1)NC[C@H](CS)N)C2=CC=CC=C2
Outline: as §1

Measured: log2 fold change

NRF1 isoform 4 (UniProt Q16656)
Sequence of UniProt Q16656 (Q16656 whole entry, looked up): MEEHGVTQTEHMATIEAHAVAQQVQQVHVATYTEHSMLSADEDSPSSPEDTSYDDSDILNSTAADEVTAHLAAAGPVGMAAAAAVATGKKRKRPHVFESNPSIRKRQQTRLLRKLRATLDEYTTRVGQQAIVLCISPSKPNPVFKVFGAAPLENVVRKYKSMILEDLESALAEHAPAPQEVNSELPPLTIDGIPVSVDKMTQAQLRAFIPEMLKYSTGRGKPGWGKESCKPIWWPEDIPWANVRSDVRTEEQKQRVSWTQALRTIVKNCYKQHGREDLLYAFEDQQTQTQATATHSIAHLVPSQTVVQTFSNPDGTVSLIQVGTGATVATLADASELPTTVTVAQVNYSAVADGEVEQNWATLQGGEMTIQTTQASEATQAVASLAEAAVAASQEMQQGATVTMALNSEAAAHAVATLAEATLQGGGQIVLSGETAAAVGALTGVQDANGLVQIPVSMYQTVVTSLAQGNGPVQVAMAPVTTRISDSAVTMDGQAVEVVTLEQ
inactive: [1] -0.173 | [2] 0.087 | epoxomicin 0.268 | [3] -0.056 | [4] 0.035 | [5] 0.08 | rosiglitazone 0.1 | [6] -0.084 | [7] 0.037 | saracatinib 0.102 | sotrastaurin -0.045 | alvocidib -0.159 | Tubastatin A 0.015 | [8] -0.016 | rucaparib -0.11 | [9] -0.061 | encorafenib 0.036 | [10] 0.015
active: volasertib -0.501 | defactinib -0.34

NSDHL (UniProt Q15738)
Sequence of UniProt Q15738 (Q15738 whole entry, looked up): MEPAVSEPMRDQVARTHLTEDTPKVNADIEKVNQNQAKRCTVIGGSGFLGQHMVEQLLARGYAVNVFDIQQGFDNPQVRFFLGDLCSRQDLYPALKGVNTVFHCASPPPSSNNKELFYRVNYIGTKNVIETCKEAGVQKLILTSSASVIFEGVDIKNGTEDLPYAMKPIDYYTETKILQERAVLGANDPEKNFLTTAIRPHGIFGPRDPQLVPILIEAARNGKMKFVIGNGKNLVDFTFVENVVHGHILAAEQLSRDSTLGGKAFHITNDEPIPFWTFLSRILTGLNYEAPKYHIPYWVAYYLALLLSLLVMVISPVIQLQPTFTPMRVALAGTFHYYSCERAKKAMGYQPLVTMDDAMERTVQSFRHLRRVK
inactive: [1] -0.005 | volasertib 0.084 | [2] 0.105 | epoxomicin -0.004 | [3] 0.08 | [4] -0.018 | [5] 0.012 | rosiglitazone 0.002 | [6] -0.193 | [7] -0.001 | saracatinib -0.07 | sotrastaurin 0.043 | alvocidib -0.051 | Tubastatin A -0.004 | [8] 0.072 | defactinib -0.037 | rucaparib -0.094 | [9] 0.041 | encorafenib -0.019 | [10] -0.021

NDUFB10 (UniProt O96000)
inactive: [1] -0.008 | volasertib 0.056 | [2] -0.007 | epoxomicin 0.001 | [3] 0 | [4] 0.03 | [5] -0.005 | rosiglitazone 0.013 | [6] -0.043 | saracatinib -0.027 | sotrastaurin 0.008 | alvocidib -0.013 | Tubastatin A -0.022 | [8] -0.012 | defactinib -0.016 | rucaparib 0.012 | [9] -0.004 | encorafenib -0.005 | [10] -0.029
active: [7] -0.237

MRPS35 (UniProt P82673)
inactive: [1] 0.064 | volasertib 0.014 | [2] 0.029 | epoxomicin 0.048 | [3] -0.054 | [4] -0.076 | [5] 0.027 | rosiglitazone -0.08 | [6] -0.013 | [7] -0.007 | saracatinib -0.18 | sotrastaurin -0.033 | alvocidib 0.01 | Tubastatin A 0.078 | [8] -0.022 | defactinib 0.043 | rucaparib 0.071 | [9] 0.062 | encorafenib 0.039 | [10] 0.007

ORC3 isoform 2 (UniProt Q9UBD5)
Sequence of UniProt Q9UBD5 (Q9UBD5 whole entry, looked up): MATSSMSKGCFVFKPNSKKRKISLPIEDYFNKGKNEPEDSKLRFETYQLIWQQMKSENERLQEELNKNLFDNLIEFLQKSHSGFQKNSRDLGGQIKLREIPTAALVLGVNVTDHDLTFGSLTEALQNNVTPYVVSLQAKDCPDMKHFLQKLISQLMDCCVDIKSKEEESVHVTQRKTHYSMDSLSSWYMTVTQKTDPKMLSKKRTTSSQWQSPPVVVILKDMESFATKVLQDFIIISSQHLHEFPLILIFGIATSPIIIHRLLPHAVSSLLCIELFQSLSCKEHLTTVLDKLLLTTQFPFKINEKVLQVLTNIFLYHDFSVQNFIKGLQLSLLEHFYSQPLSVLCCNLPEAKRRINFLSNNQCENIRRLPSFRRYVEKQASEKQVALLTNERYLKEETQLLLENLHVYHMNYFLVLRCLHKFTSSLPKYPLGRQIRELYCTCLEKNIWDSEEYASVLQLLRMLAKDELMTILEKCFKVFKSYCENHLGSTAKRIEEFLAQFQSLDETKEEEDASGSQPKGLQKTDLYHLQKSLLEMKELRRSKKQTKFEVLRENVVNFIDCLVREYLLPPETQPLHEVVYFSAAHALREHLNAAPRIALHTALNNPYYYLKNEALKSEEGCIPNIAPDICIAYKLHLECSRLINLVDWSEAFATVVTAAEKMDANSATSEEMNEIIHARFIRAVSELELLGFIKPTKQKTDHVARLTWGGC
inactive: [1] -0.046 | volasertib -0.396 | [2] 0.044 | epoxomicin 0.181 | [3] -0.053 | [4] -0.017 | [5] 0.067 | rosiglitazone 0.059 | [6] -0.034 | [7] -0.376 | saracatinib 0.001 | sotrastaurin 0.011 | alvocidib -0.299 | Tubastatin A 0.006 | [8] -0.078 | defactinib -0.288 | rucaparib 0 | [9] 0.014 | encorafenib 0.288 | [10] 0.06

NCL (UniProt P19338)
inactive: [1] 0.167 | volasertib 0.173 | [2] -0.011 | epoxomicin -0.427 | [3] 0.022 | [4] 0.336 | [5] -0.06 | rosiglitazone -0.194 | [6] 0.393 | [7] 0.293 | saracatinib -0.111 | sotrastaurin 0.013 | alvocidib 0.277 | Tubastatin A 0.148 | [8] -0.001 | defactinib 0.354 | rucaparib 0.387 | [9] 0.137 | encorafenib 0.257 | [10] -0.01

NELFA (UniProt Q9H3P2)
Sequence of UniProt Q9H3P2 (Q9H3P2 whole entry, looked up): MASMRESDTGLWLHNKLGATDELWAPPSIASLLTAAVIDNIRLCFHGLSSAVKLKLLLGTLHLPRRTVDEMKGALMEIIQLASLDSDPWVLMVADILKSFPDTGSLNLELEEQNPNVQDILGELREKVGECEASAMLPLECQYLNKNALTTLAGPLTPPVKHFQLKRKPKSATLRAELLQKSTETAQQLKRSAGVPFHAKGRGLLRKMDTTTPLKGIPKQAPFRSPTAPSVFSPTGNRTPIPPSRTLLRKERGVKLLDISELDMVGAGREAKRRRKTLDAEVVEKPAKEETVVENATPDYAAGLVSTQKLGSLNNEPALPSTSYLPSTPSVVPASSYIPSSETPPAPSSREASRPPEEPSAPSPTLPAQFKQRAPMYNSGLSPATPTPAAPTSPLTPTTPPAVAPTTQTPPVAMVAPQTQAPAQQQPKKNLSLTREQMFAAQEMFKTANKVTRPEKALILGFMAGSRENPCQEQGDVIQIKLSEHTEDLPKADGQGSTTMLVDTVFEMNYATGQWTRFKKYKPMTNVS
inactive: [1] -0.4 | [2] 0.341 | epoxomicin 0.053 | [3] -0.105 | [4] -0.139 | [5] 0.16 | rosiglitazone 0.048 | [6] -0.051 | [7] 0.006 | saracatinib 0.004 | sotrastaurin -0.023 | alvocidib -0.193 | Tubastatin A 0.216 | [8] 0.078 | defactinib -0.094 | rucaparib 0.261 | [9] -0.014 | encorafenib -0.039 | [10] -0.213
active: volasertib -0.868

NFATC2IP (UniProt Q8NCF5)
Sequence of UniProt Q8NCF5 (Q8NCF5 whole entry, looked up): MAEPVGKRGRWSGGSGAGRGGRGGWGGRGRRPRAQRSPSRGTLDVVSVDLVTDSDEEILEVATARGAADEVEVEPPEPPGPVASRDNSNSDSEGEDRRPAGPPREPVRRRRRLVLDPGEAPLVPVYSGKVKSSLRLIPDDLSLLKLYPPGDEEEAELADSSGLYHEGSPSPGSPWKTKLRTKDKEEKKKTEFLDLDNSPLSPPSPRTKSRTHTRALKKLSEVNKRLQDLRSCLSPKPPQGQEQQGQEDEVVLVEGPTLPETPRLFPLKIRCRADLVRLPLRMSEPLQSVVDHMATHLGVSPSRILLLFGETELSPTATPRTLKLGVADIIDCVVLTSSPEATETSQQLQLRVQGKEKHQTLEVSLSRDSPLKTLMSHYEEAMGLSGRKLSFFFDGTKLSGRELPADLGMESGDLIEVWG
inactive: [1] -0.09 | [2] 0.069 | epoxomicin -0.052 | [3] 0.022 | [4] 0.038 | [5] 0.048 | rosiglitazone 0.041 | [6] -0.008 | [7] -0.103 | saracatinib 0.065 | sotrastaurin -0.033 | alvocidib -0.107 | Tubastatin A 0.012 | [8] 0.067 | defactinib -0.122 | rucaparib 0 | [9] 0.005 | encorafenib 0.075 | [10] -0.017
active: volasertib -0.278

NCOA7 (UniProt Q8NI08)
inactive: [1] -0.035 | [2] 0.124 | epoxomicin 0.021 | [3] -0.091 | [4] -0.004 | [5] -0.002 | rosiglitazone 0.099 | [6] -0.009 | [7] -0.265 | saracatinib -0.05 | sotrastaurin -0.074 | alvocidib -0.052 | Tubastatin A -0.02 | [8] -0.011 | defactinib -0.099 | rucaparib -0.029 | [9] -0.064 | encorafenib 0.019 | [10] 0.039
active: volasertib -0.287

NA, A0A0B4J2A0
inactive: [1] -0.163 | volasertib -0.036 | [2] 0.008 | epoxomicin 0.11 | [3] -0.04 | [4] -0.055 | [5] -0.004 | rosiglitazone 0.049 | [6] -0.078 | [7] -0.101 | saracatinib 0.007 | sotrastaurin 0.044 | alvocidib -0.058 | Tubastatin A -0.058 | [8] -0.077 | defactinib -0.051 | rucaparib -0.005 | [9] -0.022 | encorafenib -0.003 | [10] -0.037

NCKAP1 isoform 2 (UniProt Q9Y2A7)
active: volasertib -0.25
inactive: [1] 0.002 | [2] 0.031 | epoxomicin 0.01 | [3] -0.003 | [4] -0.036 | [5] 0.043 | rosiglitazone 0.011 | [6] -0.042 | [7] -0.027 | saracatinib 0.02 | sotrastaurin -0.031 | alvocidib -0.06 | Tubastatin A 0.027 | [8] 0.006 | defactinib -0.071 | rucaparib -0.022 | [9] 0.019 | encorafenib 0 | [10] -0.007

NUP98 (UniProt P52948)
Sequence of UniProt P52948 (P52948 whole entry, looked up): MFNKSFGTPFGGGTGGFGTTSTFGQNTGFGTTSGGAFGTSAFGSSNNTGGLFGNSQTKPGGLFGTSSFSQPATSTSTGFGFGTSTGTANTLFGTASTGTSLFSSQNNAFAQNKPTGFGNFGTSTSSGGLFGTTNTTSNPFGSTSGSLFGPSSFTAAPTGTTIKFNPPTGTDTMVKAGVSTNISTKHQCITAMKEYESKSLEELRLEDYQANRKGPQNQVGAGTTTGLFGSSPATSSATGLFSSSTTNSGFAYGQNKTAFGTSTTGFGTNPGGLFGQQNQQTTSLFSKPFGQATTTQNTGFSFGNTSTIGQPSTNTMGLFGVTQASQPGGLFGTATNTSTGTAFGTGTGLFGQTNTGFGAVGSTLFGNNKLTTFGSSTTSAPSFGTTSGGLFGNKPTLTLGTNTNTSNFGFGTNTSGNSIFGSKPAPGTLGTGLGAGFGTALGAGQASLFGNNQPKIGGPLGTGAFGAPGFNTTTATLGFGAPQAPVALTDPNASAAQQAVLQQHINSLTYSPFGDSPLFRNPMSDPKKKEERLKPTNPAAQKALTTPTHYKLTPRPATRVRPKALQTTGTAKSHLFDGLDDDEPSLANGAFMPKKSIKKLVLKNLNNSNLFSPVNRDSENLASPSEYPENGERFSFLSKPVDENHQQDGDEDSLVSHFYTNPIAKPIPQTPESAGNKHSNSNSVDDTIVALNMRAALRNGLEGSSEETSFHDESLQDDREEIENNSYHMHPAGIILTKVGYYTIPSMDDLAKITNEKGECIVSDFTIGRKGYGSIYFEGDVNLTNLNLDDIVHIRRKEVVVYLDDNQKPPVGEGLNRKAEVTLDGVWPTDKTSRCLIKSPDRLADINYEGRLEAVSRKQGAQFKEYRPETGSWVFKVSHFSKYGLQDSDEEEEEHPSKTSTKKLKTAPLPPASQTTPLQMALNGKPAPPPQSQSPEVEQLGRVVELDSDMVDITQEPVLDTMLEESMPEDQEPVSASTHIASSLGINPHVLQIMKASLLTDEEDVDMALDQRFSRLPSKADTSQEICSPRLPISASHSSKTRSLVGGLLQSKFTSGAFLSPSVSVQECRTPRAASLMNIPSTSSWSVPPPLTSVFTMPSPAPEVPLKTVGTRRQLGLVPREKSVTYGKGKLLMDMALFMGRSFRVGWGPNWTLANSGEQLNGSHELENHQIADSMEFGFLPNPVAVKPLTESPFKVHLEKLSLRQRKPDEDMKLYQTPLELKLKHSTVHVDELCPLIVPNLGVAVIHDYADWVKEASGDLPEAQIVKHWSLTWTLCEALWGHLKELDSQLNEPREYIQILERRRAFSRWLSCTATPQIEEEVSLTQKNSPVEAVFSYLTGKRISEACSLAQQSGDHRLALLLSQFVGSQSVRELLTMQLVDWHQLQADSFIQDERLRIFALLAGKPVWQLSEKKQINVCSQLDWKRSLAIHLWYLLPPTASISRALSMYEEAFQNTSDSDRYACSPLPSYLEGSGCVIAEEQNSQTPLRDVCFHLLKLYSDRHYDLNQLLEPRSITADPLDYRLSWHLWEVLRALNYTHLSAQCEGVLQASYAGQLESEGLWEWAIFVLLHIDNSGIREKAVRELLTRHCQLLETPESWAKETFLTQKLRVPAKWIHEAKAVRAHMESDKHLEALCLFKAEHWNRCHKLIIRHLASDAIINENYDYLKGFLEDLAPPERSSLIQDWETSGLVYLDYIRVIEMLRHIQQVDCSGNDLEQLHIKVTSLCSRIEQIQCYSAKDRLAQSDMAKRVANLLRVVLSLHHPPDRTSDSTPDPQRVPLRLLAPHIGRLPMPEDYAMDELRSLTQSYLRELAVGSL
active: volasertib -0.276
inactive: [1] -0.12 | [2] 0.084 | epoxomicin -0.012 | [3] -0.027 | [4] -0.018 | [5] 0.039 | rosiglitazone 0.068 | [6] 0.033 | [7] -0.038 | saracatinib -0.019 | sotrastaurin -0.072 | alvocidib -0.063 | Tubastatin A 0.041 | [8] 0.018 | defactinib -0.12 | rucaparib 0.063 | [9] -0.037 | encorafenib 0.039 | [10] -0.053

NBN (UniProt O60934)
inactive: [1] -0.072 | [2] 0.031 | epoxomicin 0.073 | [3] -0.038 | [4] 0.002 | [5] 0.061 | rosiglitazone 0.034 | [6] -0.043 | [7] -0.116 | saracatinib -0.008 | sotrastaurin -0.03 | alvocidib -0.197 | Tubastatin A 0.191 | [8] -0.065 | defactinib -0.159 | rucaparib 0.006 | [9] 0.049 | encorafenib 0.003 | [10] -0.019
active: volasertib -0.219

NSMCE4A (UniProt Q9NXX6)
Sequence of UniProt Q9NXX6 (Q9NXX6 whole entry, looked up): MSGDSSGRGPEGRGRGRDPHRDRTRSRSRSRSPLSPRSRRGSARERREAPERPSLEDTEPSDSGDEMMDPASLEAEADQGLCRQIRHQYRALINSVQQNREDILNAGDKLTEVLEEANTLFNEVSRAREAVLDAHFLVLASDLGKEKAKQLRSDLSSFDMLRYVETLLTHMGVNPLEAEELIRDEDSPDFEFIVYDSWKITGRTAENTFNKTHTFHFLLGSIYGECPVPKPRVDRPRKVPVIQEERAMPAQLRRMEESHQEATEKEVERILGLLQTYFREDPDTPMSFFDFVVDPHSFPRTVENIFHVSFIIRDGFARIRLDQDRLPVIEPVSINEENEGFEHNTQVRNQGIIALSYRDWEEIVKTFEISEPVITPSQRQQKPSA
inactive: [1] 0.069 | volasertib 0.053 | [2] 0.103 | epoxomicin -0.02 | [3] 0.112 | [4] -0.251 | [5] -0.13 | rosiglitazone 0.057 | [6] -0.33 | [7] -0.009 | saracatinib 0.109 | sotrastaurin 0.015 | alvocidib -0.003 | Tubastatin A 0.05 | [8] -0.112 | defactinib -0.086 | rucaparib 0 | [9] -0.114 | encorafenib -0.064 | [10] -0.002

MYL12B (UniProt O14950)
Sequence of UniProt O14950 (O14950 whole entry, looked up): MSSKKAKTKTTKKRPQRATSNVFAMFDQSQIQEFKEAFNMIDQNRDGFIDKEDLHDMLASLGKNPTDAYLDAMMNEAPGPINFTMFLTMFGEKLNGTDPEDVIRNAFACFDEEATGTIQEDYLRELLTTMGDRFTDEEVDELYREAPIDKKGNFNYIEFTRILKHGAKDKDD
inactive: [1] -0.053 | volasertib -0.085 | [2] 0.06 | epoxomicin 0.052 | [3] -0.06 | [4] -0.064 | [5] 0.031 | rosiglitazone -0.025 | [6] -0.078 | [7] 0.01 | saracatinib 0.057 | sotrastaurin -0.012 | alvocidib -0.14 | Tubastatin A 0.019 | [8] 0.007 | defactinib -0.036 | rucaparib 0.009 | [9] -0.041 | encorafenib -0.012 | [10] -0.018

MTOR (UniProt P42345)
active: volasertib -0.305 | [7] -0.286
inactive: [1] -0.131 | [2] 0.04 | epoxomicin -0.021 | [3] -0.05 | [4] -0.073 | [5] 0.036 | rosiglitazone 0.058 | [6] 0.017 | saracatinib -0.076 | sotrastaurin 0.088 | alvocidib -0.101 | Tubastatin A 0.002 | [8] -0.005 | defactinib -0.09 | rucaparib 0 | [9] -0.009 | encorafenib 0.041 | [10] -0.02

— the supplement of paper PMC10849652
